# PubChem BioAssay (NCATS)
# Results filed as inconclusive are left out. Entries that show only a call come without a potency. Calls of active or inactive are those of the source. Calls follow the shape of the dose curve; as a rule, active = well fitted cell-killing curve with a large enough effect; inconclusive = small, poorly fitted or top-dose-only effect; inactive = flat fitted curve, though single readings scatter.
# Assay: Cell Viability - LYMP2-010 (AID 981); also: nearly all actives have a fitted effect of over 55% in size
# Details: LYMP2-010 lymphoblastoid cell viability, qHTS; series mostly up to 92.2 µM
# Description: NIH Chemical Genomics Center [NCGC]
# NIH Molecular Libraries Screening Centers Network [MLSCN]
# National Institutes of Environmental Health Sciences [NIEHS]
# National Toxicology Program [NTP]
# We have developed a 1536-well cell-based assay for quantitative high throughput screening (qHTS) against a number of cell lines to determine in vitro cytotoxicity of small molecules. This particular assay uses a human lymphoblastoid cell line (LYMP2-010) purchased from Coriell Institute for Medical Research.
# NCGC Assay Protocol Summary:
# The CellTiter-Glo luminescent cell viability assay (Promega) is a homogeneous method to measure the number of viable cells in culture. The end point readout of this assay is based on quantitation of intracellular ATP, an indicator of metabolic activity, using the luciferase reaction. Luciferase catalyzes the oxidation of beetle Luciferin to oxyluciferin and light in the presence of ATP. The luminescent signal is proportional to amount of ATP present.
# Using the CellTiter-Glo luminescent cell viability assay, the amount of cellular ATP was measured in the lymphoblastoid cell line with complete culture medium following compound treatment for 24 hours. The assay was performed in opaque white Kalypsys 1536-well plates. In the screen, tetraoctylammonium bromide was used as positive control. Library compounds were measured for their ability to cause acute toxicity in the cell line, as reflected by a decrease in intracellular ATP levels, in a concentration-dependent manner. […] AC50 values were determined from concentration-response data modeled with the standard Hill equation.
# qHTS protocol for CellTiter Glo lymphoblastoid cellular assay
# [Step] [Parameter] [Value] [Description]
# 1. Reagent; 5 uL; 2500 lymphoblastoid cells/well
# 2. Time; 5 hr; 37 C incubation
# 4. Controls; 23 nL; Tetraoctylammonium bromide 6.4pM to 92 uM
# 5. Time; 24 hr; 37 C incubation
# 6. Reagent; 5 uL; CellTiter Glo reagent
# 7. Time; 30 min; Room Temperature
# 8. Detection; Luminescence; Viewlux plate reader
# Keywords: cell viability, cytotoxicity, lymphoblastoid cell line, luminescence, NTPHTS, NTPHTS_NCGC, NIEHS, DSSTox, MLSMR, MLSCN, NIH Roadmap, qHTS, NCGC
# Potency is read from the fitted curve at half-maximal effect.
row,Structure (SMILES),Potency
1,CC(C)(C)CC(C)(C)c1ccc(OCCOCC[N+](C)(C)Cc2ccccc2)cc1,31.6 µM (active)
2,CN(C)/N=N/c1nc[nH]c1C(N)=O,inactive
3,CC(=O)Oc1ccc(C(c2ccc(OC(C)=O)cc2)c2ccccn2)cc1,inactive
4,NC(=NCCCCCCN=C(N)/N=C(\N)Nc1ccc(Cl)cc1)/N=C(\N)Nc1ccc(Cl)cc1,39.8 µM (active)
5,CC(=O)O[C@]1(C(C)=O)CC[C@H]2[C@@H]3C[C@H](C)C4=CC(=O)CC[C@]4(C)[C@H]3CC[C@@]21C,31.6 µM (active)
6,COc1cccc2c1C(=O)c1c(O)c3c(c(O)c1C2=O)C[C@@](O)(C(C)=O)C[C@@H]3O[C@H]1C[C@H](N)[C@H](O)[C@H](C)O1,0.199 µM (active)
7,C=CCc1ccc(O)c(OC)c1,inactive
8,CCCCCCc1ccc(O)cc1O,inactive
9,C[C@]12CC[C@@H]3c4ccc(O)cc4CC[C@H]3[C@@H]1CC[C@@H]2O,inactive
10,Oc1c(I)cc(Cl)c2cccnc12,50.1 µM (active)
11,Oc1c(Cl)cc(Cl)cc1Sc1cc(Cl)cc(Cl)c1O,50.1 µM (active)
12,COC1=CC(=O)C[C@@H](C)[C@]12Oc1c(Cl)c(OC)cc(OC)c1C2=O,inactive
13,CC(O)C(=O)O (stereo not given),inactive
14,COc1cccc2c1C(=O)c1c(O)c3c(c(O)c1C2=O)C[C@@](O)(C(=O)CO)C[C@@H]3O[C@H]1C[C@H](N)[C@H](O)[C@H](C)O1,0.251 µM (active)
15,O=c1ccc2ccccc2o1,inactive
16,O=C1OC(c2ccc(O)cc2)(c2ccc(O)cc2)c2ccccc21,inactive
17,Oc1ccc(O)cc1,39.8 µM (active)
18,Nc1ccc(C(=O)O)cc1,inactive
19,O=C(O)CCCCC(=O)O,inactive
20,C=C(CC)C(=O)c1ccc(OCC(=O)O)c(Cl)c1Cl,39.8 µM (active)
